Screens: PubChem, National Center for Advancing Translational Sciences (NCATS)
Sampled rows, rich in hits. Any-hit rate of the full collection: about 3.8%.
MBNL1 CUG block: qHTS Assay for Inhibitors of MBNL1-poly(CUG) RNA binding; Muscleblind-like protein 1 (Homo sapiens), Q9NR56; Potency, µM (titrated, usually from 57.5 µM), without a hit: at the highest dose activity change, negative = inhibition, usual class: inhibitors; hit rate 0.036% among 280,000; TR-FRET MBNL1-His/biotin-(CUG)12 binding, 665/545 ratio; active = well fitted inhibition curve with a large enough effect in the signal ratio, with a control signal flat, not every such curve was filed as active; inconclusive = small, poorly fitted or top-dose-only effect, or effect the other way, or a change in a side signal; inactive = no such curve, though single readings can be large or run the other way; the % refers to the signal ratio; also: potency is read from the fitted curve at half-maximal effect; % is scaled to controls: 0 for no effect and ±100 for the full control effect
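Inhibition of protein-RNA binding appears as loss of TR-FRET between terbium anti-His antibody on MBNL1-His and streptavidin-XL665 on biotin-(CUG)12. Activity is normalized to buffer-only and uninhibited-complex controls.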
KCNH2 WT inh: qHTS for Inhibitors of KCHN2 3.1: Wildtype qHTS; Voltage-gated inwardly rectifying potassium channel KCNH2 (Homo sapiens), Q12809; U2OS, BacMam KCNH2, thallium flux FluxOr; hits give low values; activity change, % at 1.84 µM; hit rate 0.37% among 340,000;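 active = maximum activity change below -70%; inconclusive = maximum activity change between -70% and -50%; inactive = maximum activity change above -50%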; also: % is scaled to controls: 0 for no effect and ±100 for the full control effect
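U2OS cells were transduced with wild-type KCNH2 virus (2.03 x 10^8 / mL) for 4 h at room temperature, then cultured overnight at 37 C. Thallium flux was read with FluxOr dye. Rate constants were normalized to DMSO controls.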
KCNH2 3.1 inh: qHTS for Inhibitors of KCHN2 3.1: Mutant qHTS | U2OS KCNH2 3.1, thallium flux FluxOr; hits give low values | activity change, % (tested at about 1.8 µM) | hit rate 0.95% among 340,000;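 active = maximum activity change below -70%; inconclusive = maximum activity change from -70% to -50%; inactive = maximum activity change above -50%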;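 also: thallium influx rate constant from kinetic fluorescence after stimulation buffer; % is scaled to controls: 0 for no effect and ±100 for the full control effect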
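We transduce U2OS cells with the mutant 3.1 virus, culture them overnight, load FluxOr with Red40 quencher for 45 min, then add stimulation buffer and read kinetically for 2 min to derive a normalized rate constant.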
PLK1 PBD inh: qHTS for Inhibitors of PLK1-PDB (polo-like kinase 1 - polo-box domain): Primary Screen; Serine/threonine-protein kinase PLK1 (Homo sapiens), P53350; Plk1 PBD binding of FITC phosphopeptide, fluorescence polarization; Potency, µM, for the others: max response, negative = inhibition, actives largely listed as inhibitors; hit rate 2.8% among 360,000; also: potency is read from the fitted curve at half-maximal effect; series mostly up to about 57 µM; % is scaled to controls: 0 for no effect and ±100 for the full control effect; nearly all actives have a fitted effect of over 65% in size
VDR inhibitor: Inhibitors of the vitamin D receptor (VDR): qHTS; VDR-SRC2-3 peptide fluorescence polarization, 2 h; Potency, µM, for inactives: max response, negative = inhibition, usual class: inhibitors; hit rate 0.93% among 400,000; also: potency is read from the fitted curve at half-maximal effect; % is scaled to controls: 0 for no effect and ±100 for the full control effect
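VDR–SRC2-3 interaction, FP format. Cmpds 23 nl via pintool, brief spin, 2 h ambient incubation.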
CBFb-RUNX1 inh: qHTS Assay for Compounds Blocking the Interaction Between CBF-beta and RUNX1 for the Treatment of Acute Myeloid Leukemia; AlphaScreen CBFb-His/RUNX1-biotin binding, biochemical; 230,000 tested, under 10 active; Potency, µM (titrated, usually from 59.8 µM), without a hit: at the highest dose activity, negative = inhibition, actives largely listed as inhibitors; Runt-related transcription factor 1 (Homo sapiens) + Core-binding factor subunit beta …; also: % of control where 0% means no effect
Target sequence (Q01196 whole entry, looked up): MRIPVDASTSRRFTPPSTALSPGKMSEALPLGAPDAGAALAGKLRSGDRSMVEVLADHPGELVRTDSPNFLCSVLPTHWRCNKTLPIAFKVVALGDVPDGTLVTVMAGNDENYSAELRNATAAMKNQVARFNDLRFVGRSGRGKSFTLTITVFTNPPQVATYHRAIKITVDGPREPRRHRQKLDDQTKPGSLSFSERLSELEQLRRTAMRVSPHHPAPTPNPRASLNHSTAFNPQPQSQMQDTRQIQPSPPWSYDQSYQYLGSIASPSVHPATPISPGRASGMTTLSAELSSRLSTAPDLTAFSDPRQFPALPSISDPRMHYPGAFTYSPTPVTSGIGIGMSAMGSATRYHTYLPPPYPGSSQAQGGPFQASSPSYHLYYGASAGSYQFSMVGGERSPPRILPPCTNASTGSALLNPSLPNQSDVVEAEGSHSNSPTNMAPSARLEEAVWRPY
Target sequence (Q13951 whole entry, looked up): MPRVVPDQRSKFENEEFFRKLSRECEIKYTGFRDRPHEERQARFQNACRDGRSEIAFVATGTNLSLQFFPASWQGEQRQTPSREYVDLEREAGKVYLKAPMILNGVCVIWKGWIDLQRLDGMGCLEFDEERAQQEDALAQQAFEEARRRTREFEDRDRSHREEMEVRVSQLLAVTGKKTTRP
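AlphaScreen proximity signal reports loss of binding between His-tagged CBF-beta and biotin-labelled RUNX1, each at 30 nM. Proteins are pre-associated for 20 minutes, compounds added for 15 minutes, then beads for 90 minutes, all at ambient temperature.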
Starred values were filed as active, the others as inactive; ? = inconclusive; · = not tested or not shown; [ ] = remark or other dose. Unless noted, calls follow the shape of the dose curve; as a rule, active = well fitted curve in the direction sought with a large enough effect; inconclusive = small, poorly fitted or top-dose-only effect, or another doubt; inactive = no such curve, though single readings can be large; an effect the other way counts as inactive or inconclusive.

SMILES	MBNL1 CUG block	KCNH2 WT inh	KCNH2 3.1 inh	PLK1 PBD inh	VDR inhibitor	CBFb-RUNX1 inh
O=S(=O)(Nc1ccc(Cc2ccncc2)cc1)c1ccc(Cl)cc1	-11%	-2	-15	-2%	-2%	6%
CSc1ccc(CNC(=O)CCn2ccc3cc(S(=O)(=O)N4CCCC4)ccc32)cc1	0%	12	-2	27µM*	-25%	·
Cc1cc(C)n(CC(C)NC(=O)c2cc(COc3ccc(F)c(F)c3)on2)n1 (centres undefined)	5%	2	-2	-4%	-14%	·
CC(=O)N1CCc2c(sc3c2c(=O)n(-c2cc(Cl)ccc2C)c(=O)n3C)C1	·	·	·	·	13%	·
O=C(c1cn(CC2CCCCC2)nn1)N1CCN(c2ccc(F)cc2)CC1	-1%	4	8	-2%	9%	·
Cc1ccc(Nc2nc3ccc(Cl)cc3n3cnnc23)cc1F	-4%	-127*	-1	-15%	-7%	·
CC(=O)Nc1ccc(Oc2ccc(S(=O)(=O)N3CCCC3)cn2)cc1	·	-14	14	-14%	-9%	·
COc1ccc(C(c2nnnn2CC2CCCO2)N2CCN(c3ccc(F)cc3)CC2)cc1 (centres undefined)	-4%	3	-1	24µM*	-3%	-1%
O=C(NN=C1CCCC1)c1ccc([N+](=O)[O-])cc1	?	-222*	0	0%	-13%	-2%
Cc1ccc2nc(N(CCN(C)C)C(=O)/C=C/c3cccs3)sc2c1	·	-16	-101*	-8%	0%	4%
CCN1C(=O)CS/C1=N\S(=O)(=O)c1ccc(Cl)cc1	-1%	-15	-9	-6%	-6%	15%
COc1ccc(-c2c[n+]3c(n2-c2ccc(C)cc2)CCCCC3)cc1	1%	-2	-15	2%	8%	3%
Cc1ccc(N/C=C(\[N+](=O)[O-])S(=O)(=O)c2ccccc2)cc1	·	1	11	-21%	-9%	-18%
CCOc1cccc(OCCCn2c(-c3ccc(Br)cc3)nc3ccccc3c2=O)c1	·	·	·	·	-21%	·
CC(=O)c1ccc(N2CCN(C(=O)C3CCCN(S(=O)(=O)c4c(C)[nH]c(=O)[nH]c4=O)C3)CC2)cc1 (centres undefined)	4%	2	5	15µM*	?	3%
Cc1cc(OCc2cc(C(=O)N(C)CC3CCOCC3)no2)cc(C)c1Cl	8%	1	-14	27µM*	?	·
COC(=O)c1ccc(Oc2c(Cl)cccc2[N+](=O)[O-])cc1	·	-2	-2	21µM*	?	-10%
CCC(=O)N1CCc2cc(Br)cc(S(=O)(=O)N3CCC(C(=O)N(CC)CC)CC3)c21	·	·	·	·	8%	·
CCN(CC)c1ccc2cc(-c3nnc(-c4ccncc4)o3)c(=O)oc2c1	?	-93*	?	11%	11%	9%
O=C1/C(=C\c2ccccc2)CN(C(=O)CCN2CCCCC2)C/C1=C/c1ccccc1	·	-17	-75*	?	32µM*	·
COc1ccc(N2C(=O)CN=C2Nc2nc(C)cc(C)n2)cc1OC	3%	-2	-149*	-9%	-5%	2%
O=C(NCCSc1ccc(Br)cc1)c1ccccc1	2%	3	5	27µM*	?	-7%
Cc1cc(C(=O)CN2C(=O)NC3(CCCCC3)C2=O)c(C)n1-c1ccc2c(c1)OCO2	-1%	3	-2	24µM*	?	-16%
CCC(=O)N1CCc2cc(Br)cc(S(=O)(=O)CCC(=O)NCc3ccccc3)c21	·	·	·	·	-14%	·
Cn1cc(Cl)c(C(=O)NNC(=S)NCc2ccco2)n1	-3%	·	-2	27µM*	?	-20%
SMILES	MBNL1 CUG block	KCNH2 WT inh	KCNH2 3.1 inh	PLK1 PBD inh	VDR inhibitor	CBFb-RUNX1 inh
Cn1c(CSc2ccccc2)c(C#N)c2ccccc21	1%	-13	-1	-5%	60%	?
COc1ccc(NC(=O)CSc2nnnn2-c2ccccc2F)cc1	2%	-4	3	-17%	-5%	·
CC(C)c1cnc2c(c1SCC(=O)Nc1ccc(C(N)=O)cc1)c(=O)n(C)c(=O)n2C	·	·	·	·	6%	·
CCCCC[C@H](O)/C=C/[C@H]1C(=O)C[C@H](O)[C@@H]1C/C=C\CCCC(=O)O	·	·	·	·	3%	12%
Cc1ccc(S(=O)(=O)Nc2nc3c(s2)C(=O)CC(C)(C)C3)cc1	?	-4	7	-15%	9%	0%
O=C(Nc1ccccc1N1CCN(C(=O)c2ccc(Cl)cc2)CC1)c1ccc(Br)cc1	0%	-12	-91*	-8%	11%	-12%
Cc1cc(Nc2cccc(Cl)c2)nc2ccc(NC(=O)COc3ccc(Cl)cc3)cc12	·	·	·	·	9%	·
O=C(Nc1cc(C(F)(F)F)ccc1Cl)c1cc(-c2cccs2)nc2ccccc12	·	·	·	·	-21%	·
O=C(Nc1cnccn1)c1ccncc1	1%	0	-84*	-10%	-10%	5%
O=C(CSc1nc2ccccc2s1)N1CCCCC1	-5%	-5	5	15µM*	0%	8%
CCCC1C(C#N)=C(N)Oc2n[nH]c(C(C)(C)C)c21 (centres undefined)	-2%	-22	1	6.7µM*	?	6%
CC(C)C[C@H](NC(=O)[C@H](Cc1ccccc1)NC(=O)CNC(=O)CNC(=O)[C@@H](N)Cc1ccc(O)cc1)C(=O)N[C@@H](CCCN=C(N)N)C(=O)N[C@@H](CCCN=C(N)N)C(=O)N[C@@H](CCC(N)=O)C(=O)N[C@@H](Cc1ccccc1)C(=O)N[C@@H](CCCCN)C(=O)N[C@H](C(=O)N[C@H](C(=O)N[C@H](C(=O)O)[C@@H](C)O)C(C)C)C(C)C	·	·	·	·	-16%	5%
CCOC(=O)C1C(=O)CC(C)(O)C(C(=O)OCC)C1/C=C/c1ccccc1 (centres undefined)	-16%	-1	-106*	-5%	12%	5%
